{
  "source": "PubChem BioAssay (NCI)",
  "note": "About 83,000 compounds went through this panel and 20% of them were active in at least one assay; those are over-represented in the sample as a whole.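 Assay: single dose, 48 h. Readout: percent growth (0 = no net growth; negative = cell death). Active: <10.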 Unmarked numbers belong to inactive results. Calls of active or inactive are those of the source.",
  "data": [
    {"test_system": "MDA-MB-468 breast", "experiment": "NCI-60 one-dose screen, 48 h (100 = growth as untreated, 0 = no growth, -100 = all killed)", "conditions": "10 µM unless noted", "values": [
      {"smiles": "O=C(Nc1ccc(Br)cc1)C1=NCCCCN1", "growth": "97.6%"},
      {"smiles": "Nc1ccn(Cc2nnc(CCC(=O)c3nc4ccccc4[nH]3)o2)c(=O)n1", "growth": "79%"},
      {"smiles": "N#Cc1ccc(NC(=O)Nc2nc3ccc(OC(F)(F)F)cc3s2)cc1", "growth": "-2.64% (active)"}
    ]}
  ]
}
